Here are results for two compounds from PubChem BioAssay AID588496 (NMMLSC, 2011).

The other results are listed elsewhere or left out. The source made the active and inactive calls.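 Rule for the calls: active = compounds that dim the fluorescent label, raw bead signal shifting by over 33 units between lowest and highest dose; inactive = the rest.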

This experiment in a line: quenchers of FAM-labeled RNA aptamer fluorescence, dose response, artefact control for GRK2 aptamer binding project, biochemical, powder set 1, flow cytometry (AID 588496). The conditions noted are these: Bead-bound FAM RNA aptamer fluorescence quenching; MCF span: fluorescence change max-min concentration, stronger effect = higher value; fluorescence ratio to DMSO: at 11.1 µM, stronger effect = lower value.

Regarding `O=C(CCS(=O)(=O)c1ccc(Br)cc1)NCCc1ccc(Cl)cc1`, the MCF span is 3.2 and the fluorescence ratio to DMSO was 99% (inactive).

For `COc1ccc(Cl)cc1NC(=O)CCS(=O)(=O)c1ccc(Br)cc1`, the MCF span is -1.1 and the fluorescence ratio to DMSO is 98% (inactive).
